# Assay results taken from PubChem BioAssay (NCATS).
# Inconclusive results are not listed. A call without a number means that no potency is given here. Unmarked numbers belong to inactive results. Activity calls are given as the source filed them. The call rests on the fitted dose curve; in most records, active means well fitted curve in the direction sought with a large enough effect; inconclusive means small, poorly fitted or top-dose-only effect, or another doubt; inactive means no such curve, though single readings can be large; an effect the other way counts as inactive or inconclusive.
# How the values were obtained:
# [1] = test system: Es-2; test: Primary qHTS to identify gynecologic anti-cancer compounds using libraries of approved drugs and bioactive compounds (AID 1345084); settings: Gynecologic cancer cell panel viability, ATPlite luminescence, 48 h; series mostly up to 57.5 µM; further: nearly all actives have a fitted effect of over 55% in size
# How it was run: (§1)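 ATP-based viability (ATPlite), 1,000 cells/well, 16 h pre-incubation, 48 h compound at 37 C, 5% CO2, 15 min RT before read.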
# [2] = test system: HeLa; test: as above; settings: Gynecologic cancer cell panel viability, ATPlite luminescence, 48 h; series mostly up to 57.5 µM
# How it was run: as §1
# [3] = test system: Hek293T; test: as above; settings: Gynecologic cancer cell panel viability, ATPlite luminescence, 48 h, control line for the selectivity index; series mostly up to 57.5 µM
# How it was run: as §1
# [4] = test system: JEG-3; test: as above; settings: Gynecologic cancer cell panel viability, ATPlite luminescence, 48 h; series mostly up to 57.5 µM
# How it was run: as §1
# [5] = test system: OV90; test: as above; settings: Gynecologic cancer cell panel viability, ATPlite luminescence, 48 h; series mostly up to 57.5 µM
# How it was run: as §1
# [6] = test system: PA-1; test: as above; settings: Gynecologic cancer cell panel viability, ATPlite luminescence, 48 h; series mostly up to 57.5 µM
# How it was run: as §1
# [7] = test system: SKOV3; test: as above; settings: Gynecologic cancer cell panel viability, ATPlite luminescence, 48 h; series mostly up to 57.5 µM
# How it was run: as §1
# [8] = test system: Tov-21-G; test: as above; settings: Gynecologic cancer cell panel viability, ATPlite luminescence, 48 h; series mostly up to 57.5 µM
# How it was run: as §1
# [9] = test system: Tov112D; test: as above; settings: Gynecologic cancer cell panel viability, ATPlite luminescence, 48 h; series mostly up to 57.5 µM
# How it was run: as §1
# [10] = Drug repurposing screens with cells derived from glioblastoma tumor samples (AID 1345199); settings: GBM patient neurospheres viability, ATP luminescence, 48 h; further: nearly all actives have a fitted effect of over 40% in size; further: potency means the concentration at half of the fitted maximal effect
# How it was run: (§2)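 Primary testing used CD133+ neurospheres from four GBM patients, seven concentrations, 48 h exposure and ATP-based viability; confirmation added three slower-growing patient lines.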
# [11] = test system: astro; test: as above; settings: viability, ATP luminescence, 48 h; series mostly up to 45.9 µM
# How it was run: as §2
# [12] = at 45.9 µM (top of the series), tumour line B
# [13] = at 45.9 µM (top of the series), tumour line D
# [14] = at 46 µM (top of the series), tumour line A
# [15] = at 46.1 µM (top of the series), tumour line C
# [16] = at 20 µM (top of the series), tumour line C
# [17] = at 21.2 µM (top of the series), tumour line B
# [18] = at 21.2 µM (top of the series), tumour line D
# [19] = at 21.3 µM (top of the series), tumour line A
Compound,Potency [1],Potency [2],Potency [3],Potency [4],Potency [5],Potency [6],Potency [7],Potency [8],Potency [9],"activity, negative = cell killing [10, 12]","activity, negative = cell killing [10, 13]","activity, negative = cell killing [10, 14]","activity, negative = cell killing [10, 15]",Potency [11],"activity, negative = cell killing [10, 16]","activity, negative = cell killing [10, 17]","activity, negative = cell killing [10, 18]","activity, negative = cell killing [10, 19]",Potency ([10]; tumour line A),Potency ([10]; tumour line D)
O=S(=O)(c1cccc2cnccc12)N1CCCNCC1,inactive,inactive,inactive,inactive,inactive,inactive,inactive,inactive,inactive,-0.368%,-10.7%,-20.9%,-21.1%,inactive,–,–,–,–,–,–
O=c1oc2c(O)c(O)cc3c(=O)oc4c(O)c(O)cc1c4c23,inactive,inactive,inactive,inactive,inactive,inactive,inactive,inactive,inactive,-21.4%,–,–,-1.64%,–,–,–,–,–,–,–
O=C(O)c1cccnc1,inactive,inactive,inactive,inactive,inactive,inactive,inactive,inactive,inactive,-10%,-8.9%,–,-28.3%,–,–,–,–,–,–,–
O=NN(CCCl)C(=O)NC1CCCCC1,inactive,inactive,inactive,inactive,inactive,inactive,inactive,inactive,inactive,-2.15%,-13.5%,–,-16.6%,–,–,–,–,–,–,–
CC(C)OC(=O)OCOP(=O)(CO[C@H](C)Cn1cnc2c(N)ncnc21)OCOC(=O)OC(C)C,inactive,inactive,inactive,inactive,inactive,inactive,inactive,inactive,inactive,-7.36%,-12.2%,-9.04%,-6.09%,–,–,–,–,–,–,–
Nc1ccc(S(=O)(=O)Nc2ccccn2)cc1,inactive,inactive,inactive,inactive,inactive,inactive,inactive,inactive,inactive,–,–,–,–,–,-7.01%,0.146%,5.31%,-9.41%,–,–
CC(C)(Sc1cc(C(C)(C)C)c(O)c(C(C)(C)C)c1)Sc1cc(C(C)(C)C)c(O)c(C(C)(C)C)c1,inactive,inactive,inactive,inactive,inactive,inactive,inactive,inactive,inactive,–,–,–,–,–,-9.49%,-22%,–,–,4.47 µM (active),–
CN(C)CCc1c[nH]c2ccc(C[C@H]3COC(=O)N3)cc12,inactive,inactive,inactive,inactive,inactive,inactive,inactive,inactive,inactive,-19.9%,-11%,–,4.56%,–,–,–,–,–,–,–
COc1cccc(N(C)C(=S)Oc2ccc3c(c2)CCCC3)n1,inactive,inactive,inactive,inactive,inactive,inactive,inactive,inactive,inactive,–,–,–,-18.5%,–,–,–,–,–,12.6 µM (active),17.8 µM (active)
NS(=O)(=O)c1cc2c(cc1Cl)NC(C(Cl)Cl)NS2(=O)=O (stereo not given),inactive,inactive,inactive,inactive,inactive,inactive,inactive,inactive,inactive,–,–,–,–,–,6.84%,-4.6%,-11.1%,-6.45%,–,–
Cn1c(=O)c2c(ncn2CC(O)CO)n(C)c1=O (stereo not given),inactive,inactive,inactive,inactive,inactive,inactive,inactive,inactive,inactive,–,–,–,–,inactive,1.09%,1.11%,1.54%,3.02%,–,–
Cc1nnc(C(=O)NC(C)(C)c2nc(C(=O)NCc3ccc(F)cc3)c(O)c(=O)n2C)o1,inactive,inactive,inactive,inactive,inactive,inactive,inactive,inactive,inactive,5.76%,-4.7%,-16.1%,13.1%,inactive,–,–,–,–,–,–
CC(C)C1CCC(C(=O)N[C@H](Cc2ccccc2)C(=O)O)CC1 (stereo not given in full),inactive,inactive,inactive,inactive,inactive,inactive,inactive,inactive,inactive,-7.58%,5.65%,-15.4%,-13.4%,–,–,–,–,–,–,–
CNC1CCCN(c2c(F)cc3c(=O)c(C(=O)O)cn(C4CC4)c3c2OC)C1 (stereo not given),inactive,inactive,inactive,inactive,inactive,inactive,inactive,inactive,inactive,0.798%,-8.95%,-37.3%,-5.21%,–,–,–,–,–,–,–
CC[C@H](NC(C)C)[C@H](O)c1ccc(O)c2[nH]c(=O)ccc12,inactive,inactive,inactive,inactive,inactive,inactive,inactive,inactive,inactive,-9.21%,-7.02%,-27%,18.7%,–,–,–,–,–,–,–
Nc1[nH]c(=O)ncc1F,inactive,inactive,inactive,inactive,inactive,inactive,inactive,inactive,inactive,–,–,–,–,inactive,6.56%,-3.24%,-9.05%,-15%,–,–
